# CYP2C9 act: human CYP2C9 activators, primary screen, biochemical, luminescence | AID 1024, 2008 | activation factor at 5 µM | recombinant CYP2C9, luciferin-H conversion; stronger effect = higher value; factor 1 = untreated enzyme, 0 = blocked | 1.4% of 96,000 active;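 active means activation factor of 2 or more for CYP2C9 at a 5 µM dose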;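 further: 0 = sulfaphenazole-blocked wells and 1 = vehicle-only wells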
# CYP2C19 inhib: blockers of cytochrome P450 2C19 activity – biochemical, luminescence, ADME assay, primary screen | P33261 | CYP2C19 Supersomes, luciferin-H EGE luminescence, 30 min | inhibition, % at 5 µM | 21% of 96,000 active | AID 778, 2007;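 active means CYP2C19 inhibition above a set limit at 5 µM in the primary screen, cut at about 50% in these data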;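 further: plate controls were negative control wells for no effect and 2.5 mM tranylcypromine positive control for full effect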
# hDAT+cocaine: changed hDAT dopamine uptake under cocaine IC80, either direction, primary screen, cocaine antagonist project, cell-based, LLC-PK1 hDAT, [14C]-dopamine uptake, MLSMR; Sodium-dependent dopamine transporter (Homo sapiens), Q01959; LLC-PK1 hDAT cells, [14C]-dopamine uptake with cocaine IC80; actives deviate in either direction; B-score at 10 µM; 1.3% of 110,000 active; AID 449768, 2010;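 active means Z score or B-score, a plate-position-corrected score, falls beyond the plate's 99.7% confidence bounds, in either direction; inactive means both scores lie inside the 99.7% bounds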;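 further: scored against the spread of the other compound wells on the same plate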
# Target sequence (Q01959 whole entry, looked up): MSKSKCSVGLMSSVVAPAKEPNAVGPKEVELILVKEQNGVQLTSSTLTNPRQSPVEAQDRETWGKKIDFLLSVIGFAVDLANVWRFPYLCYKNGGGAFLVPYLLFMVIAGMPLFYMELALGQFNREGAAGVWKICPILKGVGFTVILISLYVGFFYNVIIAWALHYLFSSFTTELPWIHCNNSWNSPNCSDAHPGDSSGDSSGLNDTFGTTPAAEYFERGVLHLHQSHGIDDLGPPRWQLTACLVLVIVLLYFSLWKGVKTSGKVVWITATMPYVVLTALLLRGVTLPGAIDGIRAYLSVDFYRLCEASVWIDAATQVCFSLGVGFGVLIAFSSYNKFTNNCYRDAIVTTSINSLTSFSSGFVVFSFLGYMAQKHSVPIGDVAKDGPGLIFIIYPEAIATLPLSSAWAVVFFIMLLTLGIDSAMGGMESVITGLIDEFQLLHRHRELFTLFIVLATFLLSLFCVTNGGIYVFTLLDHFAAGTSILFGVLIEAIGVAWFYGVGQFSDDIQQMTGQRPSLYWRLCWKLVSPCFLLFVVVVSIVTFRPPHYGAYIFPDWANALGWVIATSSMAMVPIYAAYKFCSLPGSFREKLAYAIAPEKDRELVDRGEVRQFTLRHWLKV
# D1 allo mod: D1 CRE-luciferase signal change, two-sided – cell-based, HEK293 D1, dopamine EC30, D1 allosteric modulator project, primary screen; D(1A) dopamine receptor (Homo sapiens), P21728; dopamine EC30 potentiation; actives deviate in either direction; B-score at 10 µM; 5.9% of 58,000 active;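 active means luminescence count or its row- and column-corrected plate score outside the 99.7% band of the plate's sample wells, on either side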
# CYP2C19 activ: human CYP2C19 activators, primary screen, biochemical, luminescence; 96,000 tested, under 10 active; recombinant CYP2C19, luciferin-H EGE luminescence; stronger effect = higher value; 0 = fully inhibited enzyme, 1 = untreated enzyme; activation factor at 5 µM;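 active means activation factor of at least 2 at 5 µM in the primary screen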;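 further: 0 = wells with 2.5 mM tranylcypromine and 1 = vehicle-only wells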
# CYP2C9 inhib: blockers of cytochrome P450 2C9 activity – biochemical, luminescence, ADME assay, primary screen | P11712 | CYP2C9 Supersomes, luciferin-H conversion | inhibition, % at 5 µM | 20% of 96,000 active;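 active means blocking of liver enzyme CYP2C9 beyond about 50% at 5 µM, limit read from the data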
# Starred values were filed as active, the others as inactive; nt = no result shown. Shown are actives, neighbours in structure and some others; about 28% of the full set was active somewhere.
SMILES,CYP2C9 act,CYP2C19 inhib,hDAT+cocaine,D1 allo mod,CYP2C19 activ,CYP2C9 inhib
CC1CCC(C(C)C)C(OC(=O)CSc2nnc(N)s2)C1 (stereo unspecified),0.6,66*,0.44,nt,0.3,40
Cc1cccc(CS(=O)(=O)c2nnc([C@H](Cc3ccccc3)NC(=O)OC(C)(C)C)o2)c1,0.4,36,0.4,nt,0.6,56*
Cc1cc(-c2nnc(SCc3cccnc3)o2)no1,0.7,38,-0.31,0.62,0.6,28
CCOC(=O)c1cnc(Nc2nc3ccccc3o2)nc1C,0.4,88*,0.31,nt,0.1,58*
CCOc1ccc(N(CC(=O)NC2CCCCC2)C(=O)CNC(=O)c2ccco2)cc1,nt,nt,-0.51,nt,nt,nt
COC(=O)c1cc(=O)c2ccc(OC)cc2o1,1,13,nt,-0.57,0.9,-4
CC(C)CC(CO)N1CCN(C(=O)c2ccc(C(C)(C)C)cc2)CCC1=O (stereo unspecified),nt,nt,-0.49,nt,nt,nt
CC(=O)Nc1ccccc1Nc1cc(C#N)c(C#N)cc1[N+](=O)[O-],1,13,-1.1,nt,0.9,3
COc1ccc(OC)c(-n2c(-c3ccc(S(C)(=O)=O)cc3)cc(C=O)c2C)c1,0.3,60*,-0.24,nt,0.4,66*
Cc1cccc(NC(=O)CSc2nccn2C)c1,nt,nt,1.7,nt,nt,nt
COc1cc(C2C(C(C)=O)=C(O)C(=O)N2c2ccc(C)cc2)ccc1O (stereo unspecified),0.7,-14,0.05,nt,1.1,34
O=C(NCCc1ccccc1)c1cnc2sccn2c1=O,nt,nt,0.19,-0.7,nt,nt
COc1cc(C2c3c(n[nH]c3C)C(=O)N2c2ccc(Br)cc2)ccc1O (stereo unspecified),0.7,52*,1.6,-0.2,0.5,31
CN(C)Cc1nc2ccccc2c(=O)n1Cc1nc(C(C)(C)C)cs1,0.1,82*,-0.76,0.7,0.2,93*
C=CCNC(=O)C1CCCN(S(C)(=O)=O)C1 (stereo unspecified),1,5,-0.026,-0.04,1,-4
CCC(Oc1ccccc1)C(=O)Nc1ccccc1OC (stereo unspecified),1,38,0.082,1.2,0.6,4
CC(C)c1ccc(NC(=O)C2CCCN(S(=O)(=O)c3cnc[nH]3)C2)cc1 (stereo unspecified),0.4,62*,0.34,0.14,0.4,62*
CN(C)c1ccc(-c2nnn(Cc3ccccc3Br)n2)cc1,1.4,96*,-1.3,1.2,0,-36
CCOC(=O)C[C@H]1c2ccc(C(F)(F)F)cc2S(=O)(=O)N1c1cccc(OC)c1,nt,nt,0.76,nt,nt,nt
c1ccc(-c2nnc(SCc3cn4ccsc4n3)o2)cc1,1,69*,0.42,0.76,0.3,-3
COc1ccc(CNC(=O)CSc2nnnn2-c2ccc(O)cc2)cc1,1.2,89*,1.4,-0.33,0.1,-23
Cn1c(Cl)cnc1C(O)c1ccccc1 (stereo unspecified),0.9,12,0.63,nt,0.9,8
Cc1cccc2cc(CN(CC3CCCO3)C(=O)c3ccco3)c(=O)[nH]c12 (stereo unspecified),0.9,34,-0.18,0.04,0.7,12
O=C(Nc1nc(-c2ccc3c(c2)OCO3)cs1)C1CC1,0.5,33,-0.6,-0.65,0.7,48
Cc1cccc(OCCCCCn2ccnc2)c1C,0,100*,-0.8,-1.2,0,100*
COc1ccccc1Nc1nc(-c2sc(NC(=O)CC(C)C)nc2C)cs1,0.5,15,2.7*,nt,0.8,54*
CCN(Cc1nc2ccccc2c(=O)[nH]1)Cc1cc(=O)oc2cc(OC)ccc12,0.5,46,-0.61,nt,0.5,52*
CCOC(=O)C1=CSC2=NS(=O)(=O)CCN12,1,-14,-0.61,nt,1.1,-5
